In the library only some 15% were active in any assay of this set; here they are far more common.
DT40 TDP1 CPT: DT40-hTDP1 cell growth loss with CPT; chicken DT40 Tdp1-/-;hTDP1 cells + 20 nM CPT, ATP luminescence, 48 h; Potency, µM (titrated, usually from 46.2 µM), inactives show at the highest dose activity change, negative = growth inhibition, actives largely listed as inhibitors; 420,000 compounds, 12% hits; AID 686979; further: nearly all actives have a fitted effect of over 55% in size
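Chicken DT40 Tdp1-/- cells complemented with human TDP1, 400 cells/well, exposed to compounds plus 20 nM camptothecin for at least 48 h at 37 C; viability read as ATP content by CellTiter-Glo luminescence.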
TDP1 cell noCPT: qHTS for Inhibitors of human tyrosyl-DNA phosphodiesterase 1 (TDP1): qHTS in cells in absence of CPT. DT40 Tdp1-/- hTDP1 cells, no CPT, ATP luminescence, 48 h. Potency, µM (series often up to 46.2 µM), for inactives: at the highest dose activity change, negative = growth inhibition, hits mostly inhibitors. 420,000 compounds, 15% hits; further: nearly all actives have a fitted effect of over 55% in size
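Growth kinetics read by CellTiter-Glo luminescence after ≥48 hr at 37 °C. Cells: DT40 Tdp1-/- stably carrying human TDP1, 400 per well, compound exposure in the absence of CPT (DMSO vehicle).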
12-LOX inh: blocks human arachidonate 12S-lipoxygenase; P18054; purified 12hLO, xylenol orange hydroperoxide absorbance; Potency, µM (series often up to 108 µM), without a hit: at the highest dose activity change, negative = inhibition, most hits filed as inhibitors; 580,000 compounds, 1.1% hits; AID 1671190
Target sequence (P18054 whole entry, looked up): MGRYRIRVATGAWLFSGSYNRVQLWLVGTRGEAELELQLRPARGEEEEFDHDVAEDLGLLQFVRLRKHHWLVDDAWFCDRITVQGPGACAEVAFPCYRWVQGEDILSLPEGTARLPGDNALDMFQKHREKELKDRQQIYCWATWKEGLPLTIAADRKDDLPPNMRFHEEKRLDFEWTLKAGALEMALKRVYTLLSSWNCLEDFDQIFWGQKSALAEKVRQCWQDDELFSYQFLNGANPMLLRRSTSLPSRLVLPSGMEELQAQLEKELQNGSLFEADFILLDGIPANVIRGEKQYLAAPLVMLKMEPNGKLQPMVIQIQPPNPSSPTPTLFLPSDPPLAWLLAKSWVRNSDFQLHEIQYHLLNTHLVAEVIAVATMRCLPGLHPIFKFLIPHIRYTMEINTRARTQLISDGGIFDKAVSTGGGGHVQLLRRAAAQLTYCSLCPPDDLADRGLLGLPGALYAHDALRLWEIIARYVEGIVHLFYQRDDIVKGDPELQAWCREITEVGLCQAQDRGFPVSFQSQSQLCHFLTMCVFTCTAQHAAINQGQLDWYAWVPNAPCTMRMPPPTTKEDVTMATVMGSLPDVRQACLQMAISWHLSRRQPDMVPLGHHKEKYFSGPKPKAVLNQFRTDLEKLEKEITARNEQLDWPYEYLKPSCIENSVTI
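Purified human 12hLO at 150 nM in 25 mM Hepes, 0.01% Triton X-100, pH 7.0, preincubated 15 min at room temperature with compound. Reaction started with 40 uM arachidonic acid, 30 min at room temperature. Hydroperoxide measured by Fe-xylenol orange, 573/405 nm absorbance ratio.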
Gal4-VP16 FLuc: inhibits Gal4-VP16 luciferase reporter, ROR gamma counter-screen; Potency, µM (doses to about 53.6 µM), without a hit: top-dose activity, negative = inhibition, actives largely listed as inhibitors; 310,000 compounds, 3.5% hits; Drosophila S2 Gal4-VP16 UAS-luciferase, luminescence, 20 h;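 further: Gal4-VP16 expression switched on by copper sulfate through the metallothionein promoter; nearly all actives have a fitted effect of over 50% in size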
RORg inh: inhibitors of mouse ROR gamma transcriptional activity. Potency, µM (titrated, usually from 53.6 µM), without a hit: at the highest dose activity change, negative = inhibition, hits mostly inhibitors. 310,000 compounds, 5.4% hits. P51450. AID 2551. Drosophila S2 Gal4-RORgamma UAS-luciferase reporter, 20 h; further: nearly all actives have a fitted effect of over 60% in size
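Stable Schneider cell line, Gal4 DNA-binding domain fused to ROR gamma, UAS-luciferase. Cmpd 1 hr RT → CuSO4 700 uM final → 20 hr RT → luciferase reagent 10 min → luminescence.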
ELG1 DNA repair: inhibitors of ELG1-dependent DNA repair in HEK293T cells; HEK293T ELG1-luciferase reporter, luminescence, 16 h; DNA damage induced by 5-fluorouridine; Potency, µM (series often up to 46.1 µM), for the others: top-dose activity change, negative = inhibition, actives largely listed as inhibitors; 330,000 compounds, 2.3% hits; AID 504467; further: nearly all actives have a fitted effect of over 55% in size
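5-Fluorouridine DNA damage + compound/DMSO, 2,000 cells/well, 16 h, 37 °C/5% CO2. ONE-Glo, 30 min RT, luminescence. Readout = decrease in reporter signal.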
* hit, by the source's call; ? = inconclusive; . = not tested or not shown; [ ] = remark or other dose. The call rests on the fitted dose curve; in most records, active means well fitted curve in the direction sought with a large enough effect; inconclusive means small, poorly fitted or top-dose-only effect, or another doubt; inactive means no such curve, though single readings can be large; an effect the other way counts as inactive or inconclusive. On the % scale 0 is the no-effect control and ±100 the full control effect; potency means the concentration at half of the fitted maximal effect.

SMILES | DT40 TDP1 CPT | TDP1 cell noCPT | 12-LOX inh | Gal4-VP16 FLuc | RORg inh | ELG1 DNA repair
COC(=O)c1ccoc1COC(=O)CCc1c(C)c2ccc(OC)cc2oc1=O | . | . | -58.4% | . | . | .
CCNc1nc(N2CCCN(C)CC2)nc2cc(OC)c(OC)cc12 | 11.2µM* | 11.2µM* | . | . | . | .
CC1CCN(S(=O)(=O)c2ccc3nc(Nc4cccc(F)c4)ccc3c2)CC1 | 20.6µM* | 20.6µM* | ? | . | . | .
CC(=O)N(Cc1cccnc1)c1nc2cc(C)cc(C)c2s1 | ? | ? | -25.7% | . | . | .
CC(C)C(Sc1nnc(-c2ccccc2)o1)C(=O)NCc1cccnc1 (configuration not stated) | . | . | -25.1% | . | . | .
CCn1c2ccccc2c2cc(NC(=O)CSc3nnc(-c4ccccc4)o3)ccc21 | 9.2µM* | 20.6µM* | 5.4% | -21.4% | -0.7% | -11.8%
Cc1ccc(C(C)C)c(OCC(=O)NCC2(N3CCOCC3)CCCCC2)c1 | 9.2µM* | 7.31µM* | ? | . | . | .
COCCNc1nc(NCc2ccccc2)c2cnn(C)c2n1 | -2.6% | ? | -4.3% | 5.0% | -2.6% | -9.0%
Cc1ccc(-n2cc(CN3CCC(CO)(Cc4cccc(C(F)(F)F)c4)CC3)cn2)cc1 | 9.2µM* | 20.6µM* | ? | ? | 17.8µM* | 7.2%
Cc1cccc(C(=O)Nc2ccccc2SCc2ccsc2)c1 | . | . | -9.8% | . | . | .
CC(C)c1[nH]nc2c1C(C1C=CCCC1)C(C#N)=C(N)O2 (configuration not stated) | 16.4µM* | 13µM* | ? | -1.8% | ? | 13.1%
COc1cc(SC)ccc1C(=O)Nc1ccncc1 | 16.4µM* | 13µM* | 7.8% | -4.6%[10 µM] | 22.2% | -1.7%
Cc1ccc2nc3c(cc(C(=O)NCc4ccco4)c(=N)n3C(C)C)c(=O)n2c1 | -2.6% | -3.4% | -3.4% | . | . | .
Cc1[nH]c2ccc(F)cc2c1CC(=O)NCC(C)(C)CN(C)C | . | . | 19.3% | . | . | .
O=C1NC[C@@H](c2ccccc2)OC(=O)[C@H](Cc2ccc(F)cc2)C/C=C\C[C@@H]1CC(=O)N(CCO)Cc1ccccc1 | ? | 23.1µM* | -3.9% | . | . | -18.1%
O=C(NCCc1c[nH]c2ccc(F)cc12)C1CCN(c2nc(Cl)nc3nc[nH]c23)CC1 | . | . | -0.2% | . | . | .
COC[C@@H]1CN(C(=O)c2cccc(C#N)c2)C[C@H]1c1ccccn1 | . | . | 16.1% | . | . | .
Cc1ccc(O)c(NC(=O)CCS(=O)(=O)c2nc(-c3cccs3)cc(C(F)(F)F)n2)c1 | 2.59µM* | 5.8µM* | -0.5% | . | . | .
Cc1cccc(NC(=O)CCc2c(C)nc3c(c(C)nn3C(C)(C)C)c2C)c1C | ? | ? | -15.5% | . | . | .
CN1c2cc(C(=O)NCc3ccc(F)cc3F)ccc2C(=O)N2CCCCC21 (configuration not stated) | . | . | 37.5% | . | . | .
O=C(NCc1cccc(Cl)c1)c1cc2cc(Cl)ccc2[nH]1 | . | . | 36.4% | . | . | .
CN1CCN(C2CN(Cc3cn(Cc4ccc(Cl)cc4)nn3)S(=O)(=O)C2)CC1 (configuration not stated) | -14.5% | -20.0% | 28.2µM* | . | . | .
O=C(CSc1nnc(CCc2ccccc2)n1-c1ccc(Cl)cc1)c1ccccc1 | ? | 23.1µM* | ? | ? | 11.2µM* | -15.4%
COc1ccc(-c2nc(SC(C)C(=O)NC(=O)NC3CCCCC3)n[nH]2)cc1 (configuration not stated) | . | . | 6.4% | . | . | .
CC(C)(O)CCc1cccc(C(=O)NCc2ccccc2Cn2cccn2)c1 | . | . | 0.4% | . | . | .
SMILES | DT40 TDP1 CPT | TDP1 cell noCPT | 12-LOX inh | Gal4-VP16 FLuc | RORg inh | ELG1 DNA repair
CCN1c2cc(C(=O)Nc3ccc(Cl)c(Cl)c3)ccc2C(=O)N2CCCCCC21 (configuration not stated) | . | . | 6.1% | . | . | .
N#CC(c1nc2ccccc2nc1N1CCOCC1)S(=O)(=O)c1ccccc1 (configuration not stated) | -7.1% | 29.1µM* | ? | 2.0% | 19.5% | ?
Cc1nn(-c2ccccc2)c2c1N(CC(=O)NCc1ccc(N(C)C)cc1)C(=O)CS2 | ? | 18.4µM* | -27.8% | . | . | .
COc1ccc(Cl)cc1NS(=O)(=O)c1ccc(N2C(=O)C(C)CS2(=O)=O)cc1 (configuration not stated) | . | . | -44.2% | . | . | .
CCOc1ccc(CCNC(=O)c2ccc(CSCc3ccccc3C)o2)cc1OCC | 16.4µM* | 16.4µM* | -25.8% | . | . | .
Cc1ccc2[nH]c3ccccc3c(=O)c2c1 | 11.6µM* | 11.6µM* | 61.6% | ? | -11.6% | ?
COc1ccc(C2=Nn3c(nnc3-c3ccco3)SC2)cc1OC | ? | 23.1µM* | -17.1% | -15.8% | 15.3% | ?
COc1ccc(-n2nc(C)c([C@H]3C=C[C@@H](OC(=O)Nc4ccc(Br)cc4)C3)c2C)cc1 | . | . | -3.1% | . | . | .
CCCNC(=O)C1(C)CCN(C(=O)c2cc(C)nn2C(C)(C)C)C1 (configuration not stated) | 1.6% | 1.4% | 1.6% | . | . | .
Oc1ccc(-c2nc3c4c(ncn3n2)-c2ccccc2CC42CCCC2)cc1 | 14.6µM* | 16.4µM* | -19.5% | -6.0% | -5.2% | ?
O=c1ccc2nc3ccccc3sc-2c1 | 0.651µM* | 1.46µM* | ? | . | . | .
COC(=O)c1ccccc1NC(=O)c1cc2cc(C)ccc2n1C | 6.51µM* | 5.8µM* | -9.6% | . | . | .
N#Cc1c(C(F)(F)F)cc(=O)n2c1[nH]c1ccccc12 | 13µM* | 14.6µM* | 2.1% | ? | ? | -20.0%
Cc1cc(C)c(NC(=O)c2sc3nc4c(cc3c2N)C(=O)CC(C)(C)C4)c(C)c1 | ? | 18.4µM* | -14.4% | 4.7% | 13.6% | -17.1%
O=c1c(-c2ccco2)[n+]([O-])c2ccccc2n1OCc1ccccc1[N+](=O)[O-] | ? | ? | -21.6% | 14.0% | 19.2% | 23.1µM*
O=C(NCCCN1CCCCC1)c1cc(Sc2ccc(Cl)cc2)nc2ccccc12 | 16.4µM* | 23.1µM* | ? | . | . | .
OC(CSc1ccccc1)CN1CCN(c2ccc(Cl)cc2)CC1 (configuration not stated) | ? | 20.6µM* | -29.3% | . | . | .
CCc1noc(CN(CC)C(=O)c2ccccc2NCc2sccc2C)n1 | . | . | 23.4% | . | . | .
CCNC(=O)C1CCCN(Cc2ccc(C(F)(F)F)cc2)C1 (configuration not stated) | . | . | -25.2% | . | . | .
Cc1ccc(S(=O)(=O)NC[C@H]2O[C@@H](CC(=O)NCCN3CCOCC3)[C@H](O)[C@@H]2O)cc1 | . | . | -63.9% | . | . | .
Cc1cc(NC(=O)CN(C)CC(=O)Nc2ccc(Cl)c(C(F)(F)F)c2)no1 | 14.6µM* | 16.4µM* | 3.1% | . | . | ?
COc1ccccc1NC(=O)Nc1nc(CC(=O)NCC2CCCCC2)cs1 | . | . | -4.2% | . | . | .

Screening results as filed in PubChem.
